# Measurements taken from PubChem BioAssay (NCATS).
# Results filed as inconclusive are left out. A number with no mark means an inactive call. Calls follow the shape of the dose curve; as a rule, active = well fitted inhibition curve with a large enough effect; inconclusive = small, poorly fitted or top-dose-only effect; inactive = flat fitted curve, though single readings scatter.
# Tested on: KB-3-1
# Assay: Cytotoxic Profiling of Annotated Libraries Using Quantitative High-Throughput Screening (AID 1296008); also: nearly all actives have a fitted effect of over 60% in size
# Details: Five cell lines viability, CellTiter-Glo ATP luminescence, 48-72 h; max response: active compounds read low
# Summary of the method: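 Cytotoxicity was measured as CellTiter-Glo ATP luminescence, read after 10 min at room temperature. Compound treatment of the cells lasted 48 or 72 hr at 37 degrees Celsius in a qHTS format.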
# % is scaled to controls: 0 for no effect and ±100 for the full control effect.
row,SMILES,max response
1,CC(C)C[C@H](NC(=O)[C@@H](Cc1c[nH]c2ccccc12)NC(=O)[C@H](Cc1ccc(O)cc1)NC(=O)[C@H](CO)NC(=O)[C@H](Cc1c[nH]c2ccccc12)NC(=O)[C@H](Cc1cnc[nH]1)NC(=O)[C@@H]1CCC(=O)N1)C(=O)N[C@@H](CCCN=C(N)N)C(=O)N1CCC[C@@H]1C(=O)NCC(N)=O,0.539%
2,CC(=O)OCC(=O)[C@@]1(O)CC[C@H]2[C@@H]3CCC4=CC(=O)CC[C@]4(C)C3=CC[C@@]21C,-7.13%
3,CC(C)(CO)[C@@H](O)C(=O)NCCCC(=O)O,-10.7%
4,COc1cc2c(cc1OC)[C@@H](c1ccccc1)CN(C)CC2,-3.02%
5,CC[C@@H](C)[C@H](N)C(=O)O,-7.63%
6,CNCC(=O)N[C@@H](CCCN=C(N)N)C(=O)N[C@H](C(=O)N[C@@H](Cc1ccc(O)cc1)C(=O)N[C@H](C(=O)N[C@@H](Cc1cnc[nH]1)C(=O)N1CCC[C@H]1C(=O)N[C@@H](C)C(=O)O)C(C)C)C(C)C,1.41%
7,Nc1nc(NC2CC2)c2ncn([C@@H]3C=C[C@@H](CO)C3)c2n1,3.44%
8,CCOC(=O)Oc1c(OC)cc(C(=O)O[C@@H]2C[C@@H]3CN4CCc5c([nH]c6cc(OC)ccc56)[C@H]4C[C@@H]3[C@H](C(=O)OC)[C@H]2OC)cc1OC,3.08%
9,CC(C)(C)NCC(O)c1ccc(O)c(CO)n1 (stereo not given),-3.71%
10,CCN1C(=O)NC(c2ccccc2)C1=O (stereo not given),16.5%
